Results as given in ChEMBL document CHEMBL1961873, “Compounds: GSK PKIS; Assays: Nanosyn kinase panel” (2012).

How the values were obtained:
[1] = molecular target: Tyrosine-protein kinase CSK (Homo sapiens) (UniProt P41240); settings: at 1 µM;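 also: each value is an averaged inhibition reading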
[2] = molecular target: T1, Discoidin domain-containing receptor 2 (Homo sapiens) (UniProt Q16832); settings: at 0.1 µM
T1 sequence (whole entry): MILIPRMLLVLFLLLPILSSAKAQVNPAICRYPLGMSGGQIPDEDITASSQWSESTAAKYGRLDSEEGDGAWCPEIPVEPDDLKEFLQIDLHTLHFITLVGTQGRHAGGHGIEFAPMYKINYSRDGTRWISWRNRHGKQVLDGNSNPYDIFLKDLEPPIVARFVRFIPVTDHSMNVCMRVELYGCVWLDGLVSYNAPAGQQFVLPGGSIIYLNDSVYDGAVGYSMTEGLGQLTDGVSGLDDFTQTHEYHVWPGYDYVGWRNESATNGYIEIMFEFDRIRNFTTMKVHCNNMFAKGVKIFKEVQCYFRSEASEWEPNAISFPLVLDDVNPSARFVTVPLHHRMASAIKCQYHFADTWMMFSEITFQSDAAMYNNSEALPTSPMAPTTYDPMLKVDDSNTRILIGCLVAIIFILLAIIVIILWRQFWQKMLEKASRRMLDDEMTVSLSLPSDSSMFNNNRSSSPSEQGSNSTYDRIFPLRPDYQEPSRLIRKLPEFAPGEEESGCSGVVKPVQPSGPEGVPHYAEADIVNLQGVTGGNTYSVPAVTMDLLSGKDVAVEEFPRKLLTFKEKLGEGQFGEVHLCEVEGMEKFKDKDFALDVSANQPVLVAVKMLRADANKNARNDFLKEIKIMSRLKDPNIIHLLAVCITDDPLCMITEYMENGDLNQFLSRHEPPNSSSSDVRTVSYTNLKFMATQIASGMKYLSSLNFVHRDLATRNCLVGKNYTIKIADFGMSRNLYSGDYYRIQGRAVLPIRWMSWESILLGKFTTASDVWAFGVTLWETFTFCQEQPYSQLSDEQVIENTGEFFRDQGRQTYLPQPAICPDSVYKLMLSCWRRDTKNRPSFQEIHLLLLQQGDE

[3] = molecular target: T1, Discoidin domain-containing receptor 2 (Homo sapiens); settings: at 1 µM
[4] = molecular target: Epidermal growth factor receptor (Homo sapiens) (UniProt P00533); settings: at 0.1 µM
[5] = molecular target: Epidermal growth factor receptor (Homo sapiens) (UniProt P00533); settings: at 1 µM
[6] = system: Epidermal growth factor receptor (Homo sapiens), P00533 [L858R]; settings: at 0.1 µM
[7] = system: Epidermal growth factor receptor (Homo sapiens), P00533 [L858R]; settings: at 1 µM
[8] = system: Epidermal growth factor receptor (Homo sapiens), P00533 [L861Q]; settings: at 0.1 µM
[9] = system: Epidermal growth factor receptor (Homo sapiens), P00533 [L861Q]; settings: at 1 µM
[10] = system: Epidermal growth factor receptor (Homo sapiens), P00533 [T790M]; settings: at 0.1 µM
Chain of Epidermal growth factor receptor (Homo sapiens), P00533 [T790M] (P00533 whole entry T790M): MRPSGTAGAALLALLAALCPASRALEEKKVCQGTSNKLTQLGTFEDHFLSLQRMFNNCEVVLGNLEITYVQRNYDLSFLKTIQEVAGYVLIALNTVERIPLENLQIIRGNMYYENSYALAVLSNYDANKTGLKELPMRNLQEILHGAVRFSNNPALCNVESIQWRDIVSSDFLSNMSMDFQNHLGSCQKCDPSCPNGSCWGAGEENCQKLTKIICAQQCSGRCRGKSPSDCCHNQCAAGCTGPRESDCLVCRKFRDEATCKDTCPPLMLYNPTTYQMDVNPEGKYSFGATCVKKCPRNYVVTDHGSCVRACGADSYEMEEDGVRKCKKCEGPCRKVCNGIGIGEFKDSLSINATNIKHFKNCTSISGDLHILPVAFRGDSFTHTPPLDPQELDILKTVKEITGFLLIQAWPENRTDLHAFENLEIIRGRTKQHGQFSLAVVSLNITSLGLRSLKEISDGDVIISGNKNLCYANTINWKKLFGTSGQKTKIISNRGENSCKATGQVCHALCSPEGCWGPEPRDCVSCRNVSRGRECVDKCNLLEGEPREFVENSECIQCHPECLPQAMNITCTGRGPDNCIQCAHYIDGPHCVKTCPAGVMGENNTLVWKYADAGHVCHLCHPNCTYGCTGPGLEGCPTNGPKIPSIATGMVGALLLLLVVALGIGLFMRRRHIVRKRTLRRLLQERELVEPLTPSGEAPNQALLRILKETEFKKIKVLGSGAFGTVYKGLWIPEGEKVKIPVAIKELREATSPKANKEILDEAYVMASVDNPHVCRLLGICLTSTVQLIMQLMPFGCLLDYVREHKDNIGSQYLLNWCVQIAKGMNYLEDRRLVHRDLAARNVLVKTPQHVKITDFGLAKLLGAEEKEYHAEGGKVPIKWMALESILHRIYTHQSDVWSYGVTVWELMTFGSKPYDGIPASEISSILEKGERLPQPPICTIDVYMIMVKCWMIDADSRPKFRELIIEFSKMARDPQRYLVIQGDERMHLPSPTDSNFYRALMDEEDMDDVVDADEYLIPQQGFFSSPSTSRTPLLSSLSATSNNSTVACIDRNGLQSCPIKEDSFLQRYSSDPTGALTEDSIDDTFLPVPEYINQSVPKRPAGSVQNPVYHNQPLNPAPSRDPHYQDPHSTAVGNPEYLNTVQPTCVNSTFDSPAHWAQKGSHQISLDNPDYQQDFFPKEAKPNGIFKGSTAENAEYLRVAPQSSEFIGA

Chain of Epidermal growth factor receptor (Homo sapiens) (P00533 whole entry): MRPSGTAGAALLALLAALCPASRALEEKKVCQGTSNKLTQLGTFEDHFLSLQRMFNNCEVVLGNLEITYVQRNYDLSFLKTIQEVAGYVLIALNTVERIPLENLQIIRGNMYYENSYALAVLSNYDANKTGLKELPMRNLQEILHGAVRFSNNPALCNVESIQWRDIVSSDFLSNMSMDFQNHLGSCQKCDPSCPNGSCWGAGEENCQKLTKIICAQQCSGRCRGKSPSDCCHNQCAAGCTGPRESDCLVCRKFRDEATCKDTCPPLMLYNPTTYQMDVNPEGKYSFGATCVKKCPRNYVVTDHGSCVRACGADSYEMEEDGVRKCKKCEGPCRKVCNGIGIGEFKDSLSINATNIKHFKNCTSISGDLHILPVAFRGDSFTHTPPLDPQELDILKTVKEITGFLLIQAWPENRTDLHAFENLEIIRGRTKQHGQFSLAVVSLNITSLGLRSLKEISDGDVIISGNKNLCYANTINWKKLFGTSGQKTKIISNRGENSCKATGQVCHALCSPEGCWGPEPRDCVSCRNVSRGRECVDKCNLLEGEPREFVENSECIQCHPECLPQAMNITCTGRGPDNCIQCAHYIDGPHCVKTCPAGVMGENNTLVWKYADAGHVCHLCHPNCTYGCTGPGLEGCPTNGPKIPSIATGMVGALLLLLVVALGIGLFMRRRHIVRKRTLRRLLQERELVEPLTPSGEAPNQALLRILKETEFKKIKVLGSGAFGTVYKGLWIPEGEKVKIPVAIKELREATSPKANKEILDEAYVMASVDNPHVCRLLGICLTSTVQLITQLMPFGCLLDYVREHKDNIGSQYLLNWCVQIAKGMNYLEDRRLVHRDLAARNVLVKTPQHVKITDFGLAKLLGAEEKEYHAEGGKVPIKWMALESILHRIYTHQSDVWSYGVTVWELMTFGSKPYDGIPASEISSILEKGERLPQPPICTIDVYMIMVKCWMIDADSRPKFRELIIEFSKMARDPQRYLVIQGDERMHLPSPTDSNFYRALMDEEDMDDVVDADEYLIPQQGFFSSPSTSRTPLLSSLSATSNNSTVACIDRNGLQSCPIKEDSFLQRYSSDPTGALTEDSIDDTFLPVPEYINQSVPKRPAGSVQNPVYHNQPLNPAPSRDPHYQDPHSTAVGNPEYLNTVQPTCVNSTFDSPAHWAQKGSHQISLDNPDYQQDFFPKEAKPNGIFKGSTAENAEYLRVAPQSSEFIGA
Chain of Epidermal growth factor receptor (Homo sapiens), P00533 [L861Q] (P00533 whole entry L861Q): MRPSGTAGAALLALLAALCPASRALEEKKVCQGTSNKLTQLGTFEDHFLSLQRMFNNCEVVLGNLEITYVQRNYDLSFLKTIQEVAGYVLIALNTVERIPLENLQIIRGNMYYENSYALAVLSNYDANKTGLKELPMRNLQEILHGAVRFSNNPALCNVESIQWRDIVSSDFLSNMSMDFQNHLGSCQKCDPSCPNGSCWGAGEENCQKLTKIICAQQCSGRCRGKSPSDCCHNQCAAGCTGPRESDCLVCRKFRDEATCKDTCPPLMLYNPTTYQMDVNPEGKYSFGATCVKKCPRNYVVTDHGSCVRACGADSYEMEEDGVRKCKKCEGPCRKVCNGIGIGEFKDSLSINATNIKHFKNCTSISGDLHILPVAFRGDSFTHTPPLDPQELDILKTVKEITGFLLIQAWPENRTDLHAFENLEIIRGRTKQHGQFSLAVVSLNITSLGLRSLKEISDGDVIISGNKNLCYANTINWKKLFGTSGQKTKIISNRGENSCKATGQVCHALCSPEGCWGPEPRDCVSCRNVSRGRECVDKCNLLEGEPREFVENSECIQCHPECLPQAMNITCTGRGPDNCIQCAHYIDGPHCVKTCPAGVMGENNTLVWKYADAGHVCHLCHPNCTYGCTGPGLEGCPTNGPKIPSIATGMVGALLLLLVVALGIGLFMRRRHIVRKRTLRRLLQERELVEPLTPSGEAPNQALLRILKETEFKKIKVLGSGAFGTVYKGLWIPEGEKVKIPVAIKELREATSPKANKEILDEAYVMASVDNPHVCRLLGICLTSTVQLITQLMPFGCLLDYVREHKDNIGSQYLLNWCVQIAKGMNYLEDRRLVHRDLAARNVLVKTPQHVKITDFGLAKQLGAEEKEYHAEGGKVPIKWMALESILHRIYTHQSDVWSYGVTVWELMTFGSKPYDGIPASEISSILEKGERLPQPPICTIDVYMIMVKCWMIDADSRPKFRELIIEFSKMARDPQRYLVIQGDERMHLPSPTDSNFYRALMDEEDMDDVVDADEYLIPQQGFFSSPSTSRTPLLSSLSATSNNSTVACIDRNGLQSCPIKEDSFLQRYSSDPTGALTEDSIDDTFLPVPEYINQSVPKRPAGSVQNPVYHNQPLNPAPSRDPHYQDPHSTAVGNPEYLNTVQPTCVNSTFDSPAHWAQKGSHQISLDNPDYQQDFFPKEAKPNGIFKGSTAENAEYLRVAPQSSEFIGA
Chain of Epidermal growth factor receptor (Homo sapiens), P00533 [L858R] (P00533 whole entry L858R): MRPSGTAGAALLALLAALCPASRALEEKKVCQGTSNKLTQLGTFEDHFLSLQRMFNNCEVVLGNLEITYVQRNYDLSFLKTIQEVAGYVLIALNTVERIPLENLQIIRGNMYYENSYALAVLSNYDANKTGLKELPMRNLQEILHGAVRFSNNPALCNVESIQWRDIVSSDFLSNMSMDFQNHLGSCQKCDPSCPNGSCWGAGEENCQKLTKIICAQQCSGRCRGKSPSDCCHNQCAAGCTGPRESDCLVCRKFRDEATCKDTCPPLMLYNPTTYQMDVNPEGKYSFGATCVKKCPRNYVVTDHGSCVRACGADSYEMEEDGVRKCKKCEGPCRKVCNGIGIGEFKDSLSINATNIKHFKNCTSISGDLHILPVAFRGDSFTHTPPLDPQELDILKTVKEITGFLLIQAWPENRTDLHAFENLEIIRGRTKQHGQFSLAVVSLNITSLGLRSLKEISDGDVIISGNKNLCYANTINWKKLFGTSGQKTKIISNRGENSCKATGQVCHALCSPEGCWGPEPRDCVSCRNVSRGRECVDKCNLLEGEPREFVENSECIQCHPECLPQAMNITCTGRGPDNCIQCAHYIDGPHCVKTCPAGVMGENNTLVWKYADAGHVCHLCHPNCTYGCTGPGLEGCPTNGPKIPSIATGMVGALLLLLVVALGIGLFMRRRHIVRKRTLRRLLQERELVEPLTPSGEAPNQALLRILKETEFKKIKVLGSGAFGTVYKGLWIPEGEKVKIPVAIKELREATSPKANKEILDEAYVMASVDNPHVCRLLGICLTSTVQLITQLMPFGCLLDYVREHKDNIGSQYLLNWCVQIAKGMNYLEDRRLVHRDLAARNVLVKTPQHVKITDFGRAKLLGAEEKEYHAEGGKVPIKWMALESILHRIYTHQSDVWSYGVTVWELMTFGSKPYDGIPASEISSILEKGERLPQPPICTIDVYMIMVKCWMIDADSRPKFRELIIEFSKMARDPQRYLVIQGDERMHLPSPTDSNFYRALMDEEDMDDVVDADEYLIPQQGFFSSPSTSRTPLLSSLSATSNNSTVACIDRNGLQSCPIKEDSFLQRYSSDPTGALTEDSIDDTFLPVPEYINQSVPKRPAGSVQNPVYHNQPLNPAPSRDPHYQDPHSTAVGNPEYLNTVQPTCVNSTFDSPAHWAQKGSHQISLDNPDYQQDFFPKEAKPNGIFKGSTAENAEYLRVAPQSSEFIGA

Work on `CCn1c(-c2nonc2N)nc2cnc(Oc3cccc(NC(=O)c4ccc(N(C)C)cc4)c3)cc21` yielded an inhibition [1] of -0.54%, an inhibition [2] of 1.4% and an inhibition [3] of 1.45%. It also gave an inhibition [4] of 2.76%, an inhibition [5] of 1.68% and an inhibition [6] of 1.49%. For the same compound, the inhibition [7] was 1.2%, the inhibition [8] was 1.12% and the inhibition [9] was -0.57%. For the same compound, the inhibition [10] was 0.09%.

`c1cc(-c2cnn3nc(N4CCOCC4)ccc23)nc(NC2CC2)n1` gave an inhibition [1] of 5.31%, an inhibition [2] of 1.38% and an inhibition [3] of 3.9%. The inhibition [4] was 4.04%, the inhibition [5] was 6.33% and the inhibition [6] was 5.72%. The inhibition [7] was 2.16%, the inhibition [8] was 3.88% and the inhibition [9] was 2.28%. For the same compound, the inhibition [10] was 2.15%.

`CN1CCC(n2cnc(-c3ccc(F)cc3)c2-c2ccnc(Nc3ccccc3)n2)CC1` showed an inhibition [1] of 6.08%, an inhibition [2] of -0.08% and an inhibition [3] of 0.85%. The inhibition [4] was 9.04%, the inhibition [5] was 46.6% and the inhibition [6] was 37%. For the same compound, the inhibition [7] was 84.8%, the inhibition [8] was 9.58% and the inhibition [9] was 51.3%. The inhibition [10] was 1.19%.

`CN1CCC(n2cnc(-c3ccc(F)cc3)c2-c2ccnc(N)n2)CC1` showed an inhibition [1] of 1.95%, an inhibition [2] of 0.93% and an inhibition [3] of 1.6%. The inhibition [4] was 5.7%, the inhibition [5] was 12.2% and the inhibition [6] was 3.61%. It also gave an inhibition [7] of 16.5%, an inhibition [8] of 1.43% and an inhibition [9] of 6.75%. The inhibition [10] was -0.02%.

For `CNC(=O)c1cc(-c2ccc(F)cc2)cc(-c2ccc(S(=O)(=O)N3CCCC3)cc2)c1N`, the inhibition [1] was 2.28%, the inhibition [2] was 1.09% and the inhibition [3] was 1.38%. The inhibition [4] was 5.94%, the inhibition [5] was 6.92% and the inhibition [6] was 0.45%. For the same compound, the inhibition [7] was 5.35%, the inhibition [8] was 2.56% and the inhibition [9] was 4.86%. The inhibition [10] was 0.67%.

`O=C(O[C@H]1CN[C@H](C#Cc2cc3ncnc(Nc4ccc(Cc5ccccc5)cc4)c3s2)C1)N1CCOCC1` showed an inhibition [1] of 2.39%, an inhibition [2] of -1.8% and an inhibition [3] of -1.26%. It also gave an inhibition [4] of 27.8%, an inhibition [5] of 69.9% and an inhibition [6] of 1.68%. For the same compound, the inhibition [7] was 11.4%, the inhibition [8] was 15.1% and the inhibition [9] was 26.9%. For the same compound, the inhibition [10] was 1.18%.

In the case of `O=C(Nc1n[nH]c2cc(-c3ccc(F)cc3)ccc12)C1CC1`, the inhibition [1] is reported as 5.61%, the inhibition [2] is reported as 2.28% and the inhibition [3] is reported as 1.71%. The inhibition [4] was -1.79%, the inhibition [5] was 4.27% and the inhibition [6] was 0.24%. The inhibition [7] was 4.19%, the inhibition [8] was 1.33% and the inhibition [9] was 2.33%. For the same compound, the inhibition [10] was 1.54%.

In the case of `CN(C)CCOc1ccc(-c2nc(-c3ccncc3)c(-c3ccc4c(c3)CC/C4=N\O)[nH]2)cc1`, the inhibition [1] is reported as 2.75%, the inhibition [2] is reported as 1.41% and the inhibition [3] is reported as 0.64%. The inhibition [4] was 2.89%, the inhibition [5] was 2.4% and the inhibition [6] was 5%. The inhibition [7] was 9.64%, the inhibition [8] was 2.57% and the inhibition [9] was 8.13%. For the same compound, the inhibition [10] was 2.18%.

`CCNC(=O)O[C@H]1CN[C@H](C#Cc2cc3ncnc(Nc4ccc(OCc5cccc(F)c5)c(Cl)c4)c3s2)C1` gave an inhibition [1] of 7.41%, an inhibition [2] of 2.66% and an inhibition [3] of 1.39%. It also gave an inhibition [4] of 86.6%, an inhibition [5] of 98% and an inhibition [6] of 32.5%. The inhibition [7] was 81%, the inhibition [8] was 37.6% and the inhibition [9] was 67%. The inhibition [10] was 2.9%.

`CC(C)(CO)CNC(=O)c1ccc2c(c1)/C(=N/Nc1ccc(S(N)(=O)=O)cc1)C(=O)N2` gave an inhibition [1] of -0.3%, an inhibition [2] of -1.82% and an inhibition [3] of 3.39%. The inhibition [4] was 5.33%, the inhibition [5] was 5.03% and the inhibition [6] was -3.09%. For the same compound, the inhibition [7] was -0.53%, the inhibition [8] was -0.63% and the inhibition [9] was -0.88%. For the same compound, the inhibition [10] was -1.56%.

Work on `COc1cc(N2CCN(C(C)C)CC2)ccc1Nc1nc(Nc2ccc(F)cc2C(N)=O)c2cc[nH]c2n1` yielded an inhibition [1] of 0.44%, an inhibition [2] of 0.99% and an inhibition [3] of 0.35%. It also gave an inhibition [4] of 5.2%, an inhibition [6] of 1.78% and an inhibition [7] of 39.2%. It also gave an inhibition [8] of 3.8%, an inhibition [9] of 23.1% and an inhibition [10] of 26.4%.

With `CNC(=O)c1cccc(C#Cc2cncnc2Nc2ccc(OCc3cccc(F)c3)c(Cl)c2)c1` the inhibition [1] was 3.24%, the inhibition [2] was 0.18% and the inhibition [3] was 4.52%. The inhibition [4] was 62.1%, the inhibition [5] was 82.2% and the inhibition [6] was 13.8%. The inhibition [7] was 62.1%, the inhibition [8] was 25.9% and the inhibition [9] was 45.7%. For the same compound, the inhibition [10] was 1.03%.

In the case of `CCCN(CCS(C)(=O)=O)Cc1ccc(-c2ccc3ncnc(Nc4ccc(OCc5cccc(F)c5)c(Cl)c4)c3c2)o1`, the inhibition [1] is reported as 5.5%, the inhibition [2] is reported as 1.06% and the inhibition [3] is reported as 1.68%. For the same compound, the inhibition [4] was 77.6%, the inhibition [5] was 78.4% and the inhibition [6] was 53.4%. The inhibition [7] was 95%, the inhibition [8] was 53% and the inhibition [9] was 88.2%. For the same compound, the inhibition [10] was 2.23%.

For `[O-][S+]1CCN(Cc2ccc(-c3ccc4ncnc(Nc5ccc(OCc6cccc(F)c6)c(Cl)c5)c4c3)o2)CC1`, the inhibition [1] was 5.15%, the inhibition [2] was 2.52% and the inhibition [3] was 2.37%. The inhibition [4] was 81.3%, the inhibition [5] was 83.5% and the inhibition [6] was 88.1%. It also gave an inhibition [7] of 99.1%, an inhibition [8] of 77.5% and an inhibition [9] of 95.7%. The inhibition [10] was 7.36%.

For `Fc1cccc(COc2ccc(Nc3ncnc4sc(-c5ccco5)cc34)cc2Cl)c1`, the inhibition [1] was 2.56%, the inhibition [2] was 3.86% and the inhibition [3] was 4.41%. It also gave an inhibition [4] of 71.9%, an inhibition [5] of 81.9% and an inhibition [6] of 15.2%. For the same compound, the inhibition [7] was 54.8%, the inhibition [8] was 30.2% and the inhibition [9] was 51%. It also gave an inhibition [10] of 1.83%.

Compound `FC(F)(F)c1cccc(-c2nn3ncccc3c2-c2ccnc(Nc3ccc4c(c3)OCCO4)n2)c1` has an inhibition [1] of 4.25%, an inhibition [2] of 1.27% and an inhibition [3] of 16.5%. For the same compound, the inhibition [4] was 5.52%, the inhibition [5] was 45.3% and the inhibition [6] was 5.51%. For the same compound, the inhibition [7] was 55.7%, the inhibition [8] was 8.83% and the inhibition [9] was 33.4%. For the same compound, the inhibition [10] was 2.2%.

`COc1ccc(-c2oc3ncnc(N)c3c2-c2ccc(NC(=O)Nc3cc(C(F)(F)F)ccc3F)cc2)cc1` gave an inhibition [1] of 61%, an inhibition [2] of 56.3% and an inhibition [3] of 87.3%. It also gave an inhibition [4] of 2.43%, an inhibition [5] of 2.22% and an inhibition [6] of 3.73%. It also gave an inhibition [7] of 6.19%, an inhibition [8] of 4.81% and an inhibition [9] of 7.85%. The inhibition [10] was 1.19%.
